Source: the supplement of paper PMC13380429

System: Vero E6 infected with SARS-CoV-2
Experiment: inhibition of SARS-CoV-2 cytopathic effect; higher = more antiviral protection, active = above 15
Details: 48 h

Measured: inhibition of SARS-CoV-2 cytopathic effect

O=C(O)C1=CO[C@@H](O[C@@H]2O[C@H](CO)[C@@H](O)[C@H](O)[C@H]2O)[C@@H]2C(CO)=CC[C@H]12 [Geniposidic acid]
inactive: 1 nM -0.41% | 8.33 nM 3.01% | 100 nM 0.36% | 833.33 nM -1.23% | 10000 nM 1.07%

CCCCC1(COC(=O)CCC(=O)O)C(=O)N(c2ccccc2)N(c2ccccc2)C1=O [suxibuzone]
inactive: 1 nM -0.21% | 8.33 nM -4.18% | 100 nM -2.21% | 833.33 nM -3.64% | 10000 nM 0.42%

CC(C)(C)c1ccc(S(=O)(=O)NCc2ccc(C(=O)Nc3cccnc3)cc2)cc1
inactive: 1 nM 1.28% | 8.33 nM 0.01% | 100 nM -0.96% | 833.33 nM -2.95% | 10000 nM -10.9%

O=C1Nc2ccccc2C2(CCN(CCc3ccc(C(F)(F)F)cc3)CC2)O1
inactive: 1 nM -1.89% | 8.33 nM -4.51% | 100 nM -1.41% | 833.33 nM -2.49% | 10000 nM -3.73%

O=C1c2cc(Cl)ccc2OC2CCON12 (stereo not given) [seclazone]
inactive: 1 nM -0.24% | 8.33 nM 1.68% | 100 nM 1.79% | 833.33 nM 0.75% | 10000 nM 1.99%

C[C@@]12C[C@@]3(O)O[C@@H](O1)[C@]1(COC(=O)c4ccccc4)[C@H]3C[C@@]12O[C@@H]1O[C@H](CO)[C@@H](O)[C@H](O)[C@H]1O [paeoniflorin]
inactive: 1 nM -0.01% | 8.33 nM 0.45% | 100 nM 0.1% | 833.33 nM 0.8% | 10000 nM 0.46%

NS(=O)(=O)c1cc2c(cc1Cl)NCNS2(=O)=O [hydrochlorothiazide]
inactive: 1 nM 3.33% | 8.33 nM 0.33% | 100 nM 0.49% | 833.33 nM 0.84% | 10000 nM -1.16%

c1ccc(OCc2ccc(CCCN3CCOCC3)cc2)cc1 [fomocaine]
inactive: 1 nM 0.24% | 8.33 nM 1.88% | 100 nM 1.23% | 833.33 nM -0.27% | 10000 nM 3.83%

N=C(N)S/C=C\C(=O)O
inactive: 1 nM 1.98% | 8.33 nM 0.81% | 100 nM -2.6% | 833.33 nM -1.03% | 10000 nM -0.56%

C[C@H]1N=C(N(C)C)N=C(N)N1 [imeglimin]
inactive: 1 nM 1.51% | 8.33 nM 1.14% | 100 nM 0.07% | 833.33 nM 0.43% | 10000 nM -0.77%

O=C1[O][SbH]23[O]C(=O)C([O]2)C2[O][SbH]4([O]C(=O)C([O]4)C1[O]3)[O]C2=O [antimonyl]
inactive: 1 nM 0.49% | 8.33 nM 0.38% | 100 nM -2.02% | 833.33 nM 0.19% | 10000 nM -10.4%

NC(=O)NCCC[C@H](N)C(=O)O [L-citrulline]
inactive: 1 nM 0.06% | 8.33 nM -1.99% | 100 nM 1.8% | 833.33 nM 2.58% | 10000 nM 1.61%

CN1CCCN(C(c2ccccc2)c2ccc(Cl)cc2)CC1 (stereo not given) [homochlorcyclizine]
inactive: 1 nM 2.1% | 8.33 nM 1.84% | 100 nM 1.43% | 833.33 nM -2.39% | 10000 nM -1.32%

CC(CC(C(N)=O)(c1ccccc1)c1ccccc1)N(C)C (stereo not given) [aminopentamide]
inactive: 1 nM -1.11% | 8.33 nM -1.56% | 100 nM -1.71% | 833.33 nM 0.24% | 10000 nM -0.57%

C=CCN1CC[C@]23c4c5ccc(O)c4O[C@H]2/C(=N/NC(=O)c2ccccc2)CC[C@@]3(O)[C@H]1C5 [naloxone-benzoylhydrazone]
inactive: 1 nM -0.04% | 8.33 nM 0.97% | 100 nM 0.75% | 833.33 nM 5.45% | 10000 nM 0.69%

NS(=O)(=O)Nc1ncnc(OCCOc2ncc(Br)cn2)c1-c1ccc(Br)cc1
inactive: 1 nM -1.74% | 8.33 nM -0.97% | 100 nM -0.65% | 833.33 nM -3.11% | 10000 nM -3.32%

CC(C)CNc1nc(-c2cccc3ncccc23)cn2c(-c3ccc(C(=O)NC4CC4)cc3)cnc12
inactive: 1 nM -3.61% | 8.33 nM -1.58% | 100 nM 1.09% | 833.33 nM -6.07% | 10000 nM -3.69%

C[C@@H](O)[C@H]1C(=O)N2C(C(=O)[O-])=C(SC3Cn4cnc[n+]4C3)[C@H](C)[C@H]12 (stereo not given in full) [biapenem]
inactive: 1 nM -2.15% | 8.33 nM -0.04% | 100 nM 0.1% | 833.33 nM 0.63% | 10000 nM -0.14%
